Screen size: about 150,000 compounds; about 6,500 (4.3%) were called active. Not shown: some 12% with an inconclusive outcome. Only a selection was taken, and actives are over-represented in it overall. Unmarked numbers belong to inactive results. Calls come from the whole dose curve; as a rule, active = well fitted inhibition curve with a large enough effect (not every such curve was filed as active); inconclusive = small, poorly fitted or top-dose-only effect, or another doubt; inactive = no such curve, though single readings can be large or run the other way.
% is set by controls: 0 for no effect and ±100 for the full control effect; potency is the fitted concentration of half-maximal effect.

The target of the test is 15-hydroxyprostaglandin dehydrogenase [NAD(+)] (Homo sapiens) (UniProt P15428). The test is described as follows: qHTS Assay for Inhibitors of HPGD (15-Hydroxyprostaglandin Dehydrogenase). The note with it: purified HPGD, NADH fluorescence kinetic, PGE2 substrate; activity change, negative = inhibition: active compounds read low. In outline: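 NADH formation kinetics: reaction with 30 uM PGE2 and 1 mM NAD+ (final), 20 nM enzyme, Tris-HCl pH 8 with Tween 20, after 15 min compound preincubation at room temperature. Fluorescence change, last versus first of five reads.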
15-hydroxyprostaglandin dehydrogenase [NAD(+)] (Homo sapiens), sequence (P15428 whole entry, looked up): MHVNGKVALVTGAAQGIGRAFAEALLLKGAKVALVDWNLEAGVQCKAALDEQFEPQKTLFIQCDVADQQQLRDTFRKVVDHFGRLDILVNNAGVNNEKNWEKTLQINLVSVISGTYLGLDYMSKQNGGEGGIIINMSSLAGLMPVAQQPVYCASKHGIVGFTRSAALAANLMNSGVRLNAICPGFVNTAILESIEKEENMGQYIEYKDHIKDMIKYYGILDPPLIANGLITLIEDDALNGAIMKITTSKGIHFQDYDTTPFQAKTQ
(Quantitative high-throughput screening tests each substance at several concentrations.)
Turning to `CN(CC(=O)NC1CCCCC1)S(=O)(=O)c1ccc(Br)s1`, the activity change, negative = inhibition is -1.92%.
Still for that read-out and setting: the same measure for `COCCNC(=O)c1ccc(N2CCC3(CC2)OCCO3)c([N+](=O)[O-])c1`: -17.4%; for `Cn1c(=O)c2cn(-c3cccc4ccccc34)cc2n(C)c1=O`: -20.9%.
Same read-out and setting: the same measure for `Cc1nc(CC(=O)NNS(=O)(=O)c2ccc(F)c(Cl)c2)cs1`: -9.95%; for `CCOc1ccc(N2C(=O)CC(N(O)c3ccccc3)C2=O)cc1` (stereo unspecified): -7.04%; for `CNS(=O)(=O)c1ccc(N2CCCC2=O)c([N+](=O)[O-])c1`: -12.5%.
The same measure, in the same setting: the same measure for `COc1ccc2nc(Nc3nc(-c4cc5ccccc5oc4=O)cs3)sc2c1`: -10.8%; for `CC(=O)N1c2ccccc2N(Cc2ccc([N+](=O)[O-])cc2)C(=O)C1(C)C`: -6.13%.
As to `Nc1nc(SCC(=O)NNc2c(Cl)cc(Cl)cc2Cl)n[nH]1`, the Potency was 35.5 µM (active).
Turning to `CC(C)Nc1ncnc2c1nnn2Cc1ccccc1`, the Potency is 28.2 µM (active).
For `Cc1cccc(N2C(=O)SC(N(CC(=O)O)c3cccc(C)c3)C2=O)c1` (stereo unspecified), the activity change, negative = inhibition was -14.2%.
Still for that read-out and setting: next, `Cc1ccc(N(CC(O)CN2CCCC2)S(=O)(=O)c2ccccc2)cc1` (stereo unspecified): -2.29%.
For the compound `S=C(NCCc1ccccc1)NCc1ccccc1Cl`, the activity change, negative = inhibition is -18.9%.
As to `CCOC(=O)c1sc(NC(=O)CSc2ncccn2)c(C#N)c1C`, the activity change, negative = inhibition was -17.5%.
For `O=C(Nc1ccccc1C(=O)NCCCn1ccnc1)c1ccc(Cl)cc1Cl`, the activity change, negative = inhibition is -7.71%.
With `O=C(O)c1cccc(S(=O)(=O)NCCO)c1`, the activity change, negative = inhibition was -3.87%.
With `CCn1ncc(CNC(=O)C2(C)CC2(Br)Br)c1C` (stereo unspecified), the Potency was 14.1 µM (active).
Regarding `CCCCCNC(=O)c1cccnc1SCC(=O)Nc1ccccc1OC`, the Potency was 10 µM (active).
Turning to `O=C(Nc1ccccc1)c1nnsc1S(=O)(=O)c1ccc(Cl)cc1`, the Potency was 11.2 µM (active).
For `O=C(O)c1cc(Cl)c(Cl)cc1C(=O)Nc1cccc2ncccc12`, the activity change, negative = inhibition is -16.7%.
As for `O=C(C/C(=N\NC(=O)c1ccccc1Br)C(F)(F)F)c1cccs1`, the activity change, negative = inhibition was -18.1%.
Still for that read-out and setting: the same measure for `O=C(NCCN1CCOCC1)c1cc(Sc2cccc(Cl)c2)nc2ccccc12`: -1.7%.
`CCc1ccccc1NC(=O)CN(C)C(=O)COc1ccc(C)nc1[N+](=O)[O-]`: the activity change, negative = inhibition was -2.83%.
The same measure, in the same setting: next, `Cn1c(=NC(=O)CSCC(=O)N2CCOCC2)sc2ccccc21`: -16.8%; `C=C(C(C)=O)C(O)c1cccs1` (stereo unspecified): -6.13%.
With `COc1cc(NS(=O)(=O)c2ccc(N/C=C(\C=O)c3nc4cc(Cl)ccc4o3)cc2)nc(OC)n1`, the Potency is 14.1 µM (active).
As for `Cc1nn(-c2ccccc2)c(Cl)c1C(=O)Nc1ccccc1`, the Potency is 14.1 µM (active).
In the case of `O=C(Nc1ccccc1N1CCN(C(=O)c2ccccc2)CC1)c1ccc2c(c1)OCO2`, the activity change, negative = inhibition is -1.04%.
Consider `CCOc1ccc(S(=O)(=O)N(CC(=O)NCC(F)(F)F)Cc2ccco2)cc1`, for which the activity change, negative = inhibition is -11.9%.
As for `O=C(CSc1nc(-c2ccco2)cc(C(F)(F)F)n1)N1CCc2ccccc2C1`, the Potency was 2.24 µM (active).
For the compound `CC(C)CC(=O)NC(=S)Nc1cc(C(=O)O)ccc1Cl`, the activity change, negative = inhibition is -13.5%.
In the case of `Cc1cc(C(=O)N/N=C/c2ccc(O)c([N+](=O)[O-])c2)c(C)n1-c1ccc(F)cc1`, the activity change, negative = inhibition was -20.1%.
With `CCn1ncc(Br)c1C(=O)Nc1cc(C)ccc1F`, the activity change, negative = inhibition is 0.199%.
`CCc1ccc(C2C(C#N)=C(N)N(N(C)C)C3=C2C(=O)CCC3)s1` (stereo unspecified): the activity change, negative = inhibition was -10.8%.
On the same count and under the same terms, next, `O=C(Nc1nc(-c2ccc(-c3ccccc3)cc2)cs1)c1cnccn1`: -5.23%.
Turning to `CCOC(=O)CN(Cc1ccc(OC)c(OC)c1)S(=O)(=O)c1ccc(OC)cc1`, the activity change, negative = inhibition is 1.91%.
On the same count and under the same terms, next, `COc1ccc(N2CCN(Cc3cc(=O)oc4ccc5ccccc5c34)CC2)cc1`: -9.86%.
Same read-out and setting: next, `CCOC(=O)CSc1nnc(-c2ccncc2)o1`: -12.2%.
For the compound `COc1cc(OC)nc(N/N=C(\c2ccccc2)c2ccncc2)n1`, the activity change, negative = inhibition is -10.6%.
With `O=C(COC(=O)Cn1cnc2ccccc2c1=O)NCC12CC3CC(CC(C3)C1)C2`, the activity change, negative = inhibition was -2.81%.
The same measure, in the same setting: next, `COc1ccccc1NC(=O)CSc1nc2sc(C)c(C)c2c(=O)n1Cc1ccco1`: -18.7%.
Still for that read-out and setting: the same measure for `O=C(Nc1nnc(SCc2ccc(Cl)cc2Cl)s1)C1COc2ccccc2O1` (stereo unspecified): -24%; for `CC(NC(=S)Nc1ccccc1)C1COc2ccccc2O1` (stereo unspecified): -1.93%.
Same read-out and setting: next, `Cc1ccc2[nH]cc(CCCN3C(=O)c4ccccc4C3=O)c2c1`: -4.52%.
With `Cc1c(Cl)cccc1NC(=O)Nc1ccc(C(=O)N2CCCC2)cc1`, the Potency is 14.1 µM (active).
Regarding `CCCCOc1ccc(C(=O)N/C(=C/C=C/c2ccccc2)C(=O)N2CCOCC2)cc1`, the activity change, negative = inhibition was -16%.
Consider `CC(=O)NNC1=Nc2ccccc2N(C)C(C)C1` (stereo unspecified), for which the activity change, negative = inhibition was 0.367%.
Regarding `O=S(=O)(NCCc1ccncc1)c1ccccc1`, the activity change, negative = inhibition is -10.2%.
Still for that read-out and setting: next, `CCCCOC(=O)c1ccc(NC(c2ccc(C)cc2)P(=O)(OC)OC)cc1` (stereo unspecified): -21.8%.
Regarding `Cc1ccc(C(=O)OCc2nc(N)nc(Nc3ccccc3C)n2)cc1`, the activity change, negative = inhibition is -0.25%.
`O=C(N/N=C/c1c(Cl)[nH]c2ccccc12)c1sc2ccccc2c1Cl`: the activity change, negative = inhibition is -16.9%.
Still for that read-out and setting: next, `CN(C)/C=C/C(=O)c1ccccc1F`: -27.4%; `COCCCNC(=S)NC(=O)c1ccccc1`: -5.04%.
As to `Cc1ccccc1-c1ccc(Nc2ccc(C(=O)N3CCOCC3)cc2)nn1`, the Potency was 22.4 µM (active).
For the compound `S=C(Nc1cccc(Cl)c1)Nc1ccc2cn[nH]c2c1`, the activity change, negative = inhibition is -14.3%.
Consider `O=C(/C=C/c1ccc(F)cc1)Nc1cccc(S(=O)(=O)Nc2cccc(C(F)(F)F)c2)c1`, for which the activity change, negative = inhibition was -7.72%.
`O=C(NCc1ccco1)c1sc2cccc(F)c2c1Cl`: the Potency is 3.98 µM (active).
In the case of `O=C(CN1CCN(c2ccc(O)cc2)CC1)NC1CCCc2ccccc21` (stereo unspecified), the activity change, negative = inhibition is -19.6%.
As for `Cc1ccc(C(=O)C(=S)N2CCOCC2)cc1`, the activity change, negative = inhibition is -3.51%.
Take `N#CC1=C(N)OC2=C(C(=O)CCC2)C1C1CC=CCC1` (stereo unspecified): the Potency is 20 µM (active).
Consider `Cc1ccc(/C=N/NC(=O)CNC(=O)COc2ccccc2)o1`, for which the activity change, negative = inhibition is -5.29%.
For the compound `COC(=O)C1=C(C)NC2=C(C(=O)c3ccccc32)C1c1ccc(-c2ccc(C(=O)O)cc2)o1` (stereo unspecified), the Potency is 17.8 µM (active).
With `COc1ccccc1-n1cnc2cc(C(=O)NCC3CCCO3)ccc21` (stereo unspecified), the Potency is 12.6 µM (active).
For `Cc1cc(C)c(C#N)c(SCC(=O)NN2CC(=O)N(c3ccccc3F)CC2=O)n1`, the activity change, negative = inhibition was -14%.
As to `Cc1c(/C=N/N2C(=O)C3C4C=CC(C4)C3C2=O)c2ccccc2n1C` (stereo unspecified), the activity change, negative = inhibition is -1.58%.
On the same count and under the same terms, the same measure for `COc1cc(C(=O)NNC(=O)c2ccc(S(=O)(=O)N3CCCCC3)cc2)cc(OC)c1OC`: 5.41%.
On to `CCOc1ccc(OCC)c(NC(=O)C2CCN(S(=O)(=O)c3c(C)noc3C)CC2)c1`, for which the activity change, negative = inhibition is -8.5%.
Turning to `COc1ccccc1-c1cc(C(=O)N2CCCCC2)no1`, the Potency is 3.55 µM (active).
Regarding `Cc1cc(C(=O)Nc2c(C)n(C)n(-c3ccccc3)c2=O)cs1`, the activity change, negative = inhibition is -6.25%.
Same read-out and setting: the same measure for `COC(=O)CCCC1=CC2=CC(=O)C(C)(OC(=O)c3cccs3)C(=O)C2=CN1c1ccc(CO)cc1` (stereo unspecified): -7.14%.
For `Cc1sc(NC(=O)C2C3CCC(O3)C2C(=O)O)c(C(=O)OC(C)C)c1-c1ccc(Cl)cc1` (stereo unspecified), the Potency is 35.5 µM (active).
`Nc1nc(SCC(=O)NCCN2CCOCC2)nc2sc3c(c12)CCC3`: the activity change, negative = inhibition is -10.4%.
Regarding `N#Cc1ccccc1NC(=O)COc1c(Br)cc(Br)c2cccnc12`, the activity change, negative = inhibition is -10%.
In the case of `CCO/N=C(/C)c1c(O)cc(-c2ccccc2)n(-c2ccccc2)c1=O`, the activity change, negative = inhibition was -9.45%.
Same read-out and setting: the same measure for `COc1cc(NS(=O)(=O)c2ccc(N=Cc3c(C)[nH]n(-c4ccccc4)c3=O)cc2)nc(OC)n1`: -14.8%; for `CCOC(=O)NC(=O)C(=CNc1cccc(OC)c1)C(=O)NC(=O)OCC`: -21.8%.
Regarding `O=C(NCc1ccco1)c1cc(-c2cccnc2)nc2ccc(Cl)cc12`, the activity change, negative = inhibition is -28%.
The same measure, in the same setting: next, `CCN(CC)C(=O)CSc1nc2ccccc2o1`: -23.4%; `CN(c1ccccc1)S(=O)(=O)c1ccc(Cl)c(C(=O)NCCc2c[nH]c3ccccc23)c1`: -0.557%.
Regarding `O=S(=O)(NCC1CCCO1)c1cnc(Cl)c(Cl)c1` (stereo unspecified), the activity change, negative = inhibition was -16.1%.
With `CS(=O)(=O)N(Cc1ccc(Cl)cc1)c1ccc(C(=O)NCCSCc2ccco2)cc1`, the activity change, negative = inhibition is -4.85%.
On to `O=C(Nc1nnc(SCc2ccccc2)s1)c1ccco1`, for which the activity change, negative = inhibition was -28%.
Still for that read-out and setting: next, `COc1ccc(/C=N/NC(=O)c2ccc(Cl)cc2)cc1COC(C)=O`: -5.1%; `CCC(C)C(=O)Nc1cc([N+](=O)[O-])ccc1Cl` (stereo unspecified): -1.06%; `Nc1nc(SCC(=O)NN(c2ccccc2)c2ccccc2)n[nH]1`: -3.02%.
Turning to `O=C(Nc1ccccc1Cc1ccccc1)c1ccc2c(c1)SC1=NS(=O)(=O)CCN12`, the activity change, negative = inhibition is -2.73%.
In the case of `C=CCC1CCC(=O)N2CCCC12` (stereo unspecified), the activity change, negative = inhibition was -1.41%.
The same measure, in the same setting: next, `O=C(Nc1cn(-c2ccccc2)nc1-c1ccccc1)c1ccccc1`: -2.03%.
Still for that read-out and setting: next, `CCC(C)(C(=O)NC1CCCCC1)N(C)C(=O)c1ccc2c(c1)OCO2` (stereo unspecified): -0.912%.
As for `Cc1cnc(NC(=O)CSc2nnc(-c3ccc(Cl)cc3Cl)n2N)s1`, the Potency is 25.1 µM (active).
For `CCCCC/C=C\C/C=C\CCCCCCCCCC(N)=O`, the activity change, negative = inhibition was -6.01%.

Values taken from PubChem BioAssay AID894 (National Center for Advancing Translational Sciences (NCATS), 2007).
